Yeast superoxide: caloric restriction mimetics inhibiting age-related superoxide in yeast; S. cerevisiae aged cells, superoxide DHE fluorescence; hits give low values; superoxide response (% of plate mean), % at 10 µM; hit rate 0.18% among 330,000;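 active = superoxide response under a set limit, about three screen SD below normal, cut at about 65% in these data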;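 note: yeast aged for seven days with compound at 30 °C before DHE staining; 100% = average MFI of all compound-treated wells on the plate with controls excluded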
PLC-gamma1 inh: PLC-gamma1 (human) inhibition, primary screen | purified PLC-gamma1, fluorogenic substrate, fluorescence | inhibition, % at 12.2 µM | hit rate 0.84% among 370,000; in the data active = inhibition above about 9.5%
HGIII-sPLA2 inh: Blocks human group III sPLA2 activity. inhibition, % at 12.2 µM. Q9NZ20. hit rate 0.56% among 370,000. QFRET BODIPY PC-A2 liposome hydrolysis, fluorescence;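 active = inhibition above mean plus 3 SD of compounds lying within the high and low control bounds, cut at about 19% in these data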;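 note: 0% = median of test compound wells and 100% = no enzyme DMSO wells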
AHR act: activates the human aryl hydrocarbon receptor; P35869; AHR-responsive luciferase reporter cells, luminescence; activation, % at 5 µM; hit rate 2.5% among 320,000; in the data active = activation above about 47%;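 note: 0% = vehicle wells and 100% = reference agonist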
PLCb3 inh: blocks human PLC-beta3 enzyme activity. hit rate 0.18% among 370,000. Purified PLC-beta3, fluorogenic substrate, fluorescence. inhibition, % at 12.2 µM. AID 720704. Q01970;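 note: 0% = median of compound wells on plate and 100% = full blocker control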
HIF activator: HIF pathway transcriptional activation | U2OS HRE-luciferase reporter, luminescence; normalized: DMSO 0%, desferrioxamine 100% | activation, % at 7.5 µM (by protocol) | hit rate 0.32% among 300,000 | AID 1910;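 active = mean activation of at least 10% of the iron chelator positive control signal, with at least half of replicates also reaching 10%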
PLCg1 ctr: counter-screen for PLC-beta3 inhibitors: inhibitors of human PLC-gamma1. hit rate 3.1% among 3,300. inhibition, % at 12.3 µM. shares compounds with PLC-gamma1 inh. purified PLC-gamma1, fluorogenic substrate, fluorescence; in the data active = inhibition above about 9.5%
PLCbeta3 conf: confirmation of human PLC-beta3 inhibitors; shares compounds with PLC-gamma1 inh; purified PLC-beta3, fluorogenic substrate fluorescence; inhibition, % at 12.3 µM; hit rate 1% among 3,300; AID 743261
* = called active by the depositor. Most compounds without a hit are left out; they make up all but 3.9% or so of the library. Cut-off read from the data, not from the text of the source, unless noted: active = inhibition above about 11%; inactive = the rest.

Screening CN(c1ccccc1)S(=O)(=O)c1cccc(NC(=O)c2ccc(=O)[nH]n2)c1 returned Yeast superoxide 90, PLC-gamma1 inh 5, HGIII-sPLA2 inh -43, AHR act 1 and PLCb3 inh -7.
Screening O=C(NCc1ccco1)c1cccc(F)c1 returned Yeast superoxide 105, PLC-gamma1 inh 10*, HGIII-sPLA2 inh 3, AHR act -1, PLCb3 inh -6, HIF activator 0, PLCg1 ctr -6 and PLCbeta3 conf -2.
For O=C(CCc1nc2ccccc2s1)OCc1ccccc1 the results were Yeast superoxide 87, PLC-gamma1 inh 3, HGIII-sPLA2 inh -11, AHR act 1, PLCb3 inh 11*, HIF activator 0, PLCg1 ctr -7 and PLCbeta3 conf -3.
Screening O=C(c1ccccc1)C1C(c2ccccc2)C1[N+](=O)[O-] (stereo not given) returned Yeast superoxide 101, PLC-gamma1 inh 2, HGIII-sPLA2 inh -3, AHR act 2, PLCb3 inh -9 and HIF activator 0.
For CO[C@@H]1CN(C)C(=O)c2cc(NC(=O)Nc3ccc4c(c3)OCO4)ccc2OC[C@@H](C)N(C)C[C@H]1C the results were PLC-gamma1 inh -6, HGIII-sPLA2 inh -3 and PLCb3 inh -7.
COC(=O)c1scc(C)c1-n1ccc(C(=O)C(=O)N(C)C)c1 was read as Yeast superoxide 99, PLC-gamma1 inh 7, HGIII-sPLA2 inh 3, AHR act -1, PLCb3 inh 13*, HIF activator 0, PLCg1 ctr -4 and PLCbeta3 conf -1.
COc1ccc(CC(=O)NNC(=O)c2ccccc2)cc1OC was read as Yeast superoxide 98, PLC-gamma1 inh -1, HGIII-sPLA2 inh -2, AHR act 1 and PLCb3 inh -7.
`CC(C)C(=O)NC(c1cccc([N+](=O)[O-])c1)c1c(O)ccc2ccccc12` (stereo not given) gave Yeast superoxide 104, PLC-gamma1 inh 2, HGIII-sPLA2 inh -4, AHR act 0, PLCb3 inh 0 and HIF activator 0.
Screening COc1ccc(NC(=O)C2C3CCC(C3)C2C(=O)O)cc1OC (stereo not given) returned Yeast superoxide 102, PLC-gamma1 inh 18*, HGIII-sPLA2 inh 0, AHR act 1, PLCb3 inh -5, HIF activator 0, PLCg1 ctr -2 and PLCbeta3 conf -4.
COc1cc(/C=N/NC(=O)c2cc[n+]([O-])cc2)ccc1O was read as Yeast superoxide 97, PLC-gamma1 inh 17*, HGIII-sPLA2 inh 14, AHR act 3, PLCb3 inh 10, HIF activator 0, PLCg1 ctr 3 and PLCbeta3 conf 2.
COc1ccc(S(=O)(=O)N2CCCCC2)cc1C(=O)N1CCCC1 was read as Yeast superoxide 108, PLC-gamma1 inh 12*, HGIII-sPLA2 inh 10, PLCb3 inh 0, HIF activator 0, PLCg1 ctr -6 and PLCbeta3 conf -2.
c1ccc(N2CCOCCOCCOCCOCC2)cc1 was read as Yeast superoxide 110, PLC-gamma1 inh 12*, HGIII-sPLA2 inh 8, AHR act -1, PLCb3 inh 5, HIF activator 0, PLCg1 ctr 2 and PLCbeta3 conf 2.
Screening C=CCn1c(SCC(=O)Nc2ccccc2-c2ccccc2)nnc1-c1ccccc1 returned PLC-gamma1 inh 13*, HGIII-sPLA2 inh -3, PLCb3 inh 10, PLCg1 ctr -1 and PLCbeta3 conf 2.
Screening COc1ccc(Br)c(/C=N/NC(=O)COc2ccc(-c3ccccc3)cc2)c1 returned Yeast superoxide 94, PLC-gamma1 inh -4, HGIII-sPLA2 inh -10, AHR act 24, PLCb3 inh 0 and HIF activator -23.
Screening CC1(C)CC(=O)C(N=Nc2cccc([N+](=O)[O-])c2)=C(O)C1 returned Yeast superoxide 113, PLC-gamma1 inh 3, HGIII-sPLA2 inh 4, AHR act 2, PLCb3 inh -2 and HIF activator 1.
`CCC(C)NC(=O)CNC(=S)N(Cc1ccccc1)Cc1cccnc1` (stereo not given) gave Yeast superoxide 94, PLC-gamma1 inh 9.7*, HGIII-sPLA2 inh 6, AHR act -1, PLCb3 inh 4, HIF activator 0, PLCg1 ctr 1 and PLCbeta3 conf 2.
COc1ccc(Br)cc1S(=O)(=O)N1CC(C)OC(C)C1 (stereo not given) was read as Yeast superoxide 106, PLC-gamma1 inh 4, HGIII-sPLA2 inh 7, AHR act 7, PLCb3 inh 11*, HIF activator -1, PLCg1 ctr -5 and PLCbeta3 conf -4.
Screening CCCCN(C=O)c1c(CC)nc2c(OCCOc3ccccc3)cccn12 returned PLC-gamma1 inh -5, HGIII-sPLA2 inh -6 and PLCb3 inh -4.
`COc1ccc(F)cc1Cn1nc(C(=O)O)c2ccccc2c1=O` gave Yeast superoxide 95, PLC-gamma1 inh 12*, HGIII-sPLA2 inh 6, AHR act 5, PLCb3 inh 1, HIF activator 0, PLCg1 ctr 5 and PLCbeta3 conf 2.
CCCCCCCNC(=O)C1(CC2CC(c3ccc(Cl)cc3)=NO2)CCN(C(=O)C2(C)CC2)CC1 (stereo not given) was read as Yeast superoxide 97, AHR act 1 and HIF activator -2.
O=Cc1cn(-c2ccccc2)nc1-c1ccccc1 was read as Yeast superoxide 91, PLC-gamma1 inh -1, HGIII-sPLA2 inh 0, AHR act -4, PLCb3 inh -5 and HIF activator 0.
Screening NC(=O)C(c1ccccc1)(c1ccccc1)[C@@H]1CCN(CCc2ccc3c(c2)CCO3)C1 returned PLC-gamma1 inh 2, HGIII-sPLA2 inh -14 and PLCb3 inh 4.
`O=[N+]([O-])c1ccc(N2CCCC2)cc1N1CCCC1` gave Yeast superoxide 106, PLC-gamma1 inh 9.6*, HGIII-sPLA2 inh 7, AHR act 18, PLCb3 inh 4, HIF activator 0, PLCg1 ctr -5 and PLCbeta3 conf -3.
For COc1ccc(N2C(=O)C(Cl)=C(Nc3ccccc3OC)C2=O)cc1 the results were Yeast superoxide 111, PLC-gamma1 inh 9.5*, HGIII-sPLA2 inh -3, AHR act -3, PLCb3 inh 13*, HIF activator 0, PLCg1 ctr -2 and PLCbeta3 conf -2.
CCN(C(=O)CSc1nccc(=O)[nH]1)C1CCCCC1 was read as Yeast superoxide 124, PLC-gamma1 inh 1, HGIII-sPLA2 inh 5, AHR act -1 and PLCb3 inh -1.

Bioassay records (PubChem)
